Molecules are shown by their SMILES. About 360 (0.41%) of roughly 87,000 compounds were called active. Cut-off read from the data, not from the text of the source: active = cytotoxicity above about 50%; inactive = the rest. For the sample, actives were picked, then their nearest neighbours and some compounds at random.

The experiment is described as follows: cytotoxicity in HT1080 fibrosarcoma cells, cell-based, fluorescence readout (AID 620).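 Note: cells exposed to compound overnight then 4 h with Alamar Blue; 0% = vehicle DMSO and 100% = killing control.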 Particulars: HT1080 viability, at 10 µM, hits give high values.
For the molecule `O=C(O)c1n[nH]c2c1CCCC2`, the cytotoxicity is -12.7% (inactive).
Consider `COc1ccc(CCN(C)C(=O)N2CCOCC2)cc1OC`, for which the cytotoxicity was -5.8% (inactive).
Take `COC(=O)CCS(=O)(=O)c1nc(-c2ccccc2)cc(C(F)(F)F)n1`: the cytotoxicity was 2.4% (inactive).
With `O=C(Nc1ccc(NC(=O)C2CCCCC2)nc1)c1ccco1` the figure was -0.2% (inactive).
On to `COc1cc(C(=O)Nc2nc3ccccc3s2)ccc1OCc1c(C)noc1C`, for which the cytotoxicity is -13% (inactive).
Regarding `COc1ccc(-n2nnnc2-c2cccnc2)cc1`, the cytotoxicity is -4.2% (inactive).
Regarding `CCOC(=O)CSC1=C(C#N)C(c2ccc(Cl)cc2)CC(=O)N1` (stereo not given), the cytotoxicity was 2.7% (inactive).
With `Cc1nnc(SCC(=O)Nc2cc(C(F)(F)F)ccc2N2CCOCC2)o1`, the cytotoxicity is 7% (inactive).
Turning to `CC(C)Sc1nc(-c2ccccc2)cc(=O)[nH]1`, the cytotoxicity is 16.9% (inactive).
With `COc1ccc(OC)c(NC(=O)CN(c2ccc(C)cc2)S(=O)(=O)c2c(C)noc2C)c1`, the cytotoxicity is 2.3% (inactive).
On to `O=C1CC(c2ccncc2)c2cc3c(cc2N1)OCCO3` (stereo not given), for which the cytotoxicity was 5.6% (inactive).
With `Cc1c(C(=O)N2CCOCC2)[nH]c2c1C(=O)CC(c1ccccc1Cl)C2` (stereo not given), the cytotoxicity was 34.2% (inactive).
Regarding `COc1ccc(-c2cc(C(F)(F)F)n3nc(C)cc3n2)cc1`, the cytotoxicity was -1.8% (inactive).
With `Cc1cc(NC(=O)C2CC(c3ccc(Cl)cc3)=NO2)no1` (stereo not given) the figure was -7.6% (inactive).
With `O=C(Nc1ccc(N2CCN(C(=O)c3ccco3)CC2)c(Cl)c1)c1c(F)c(F)c(F)c(F)c1F` the figure was -3% (inactive); with `Fc1ccc(-c2nnc(CN3CCN(c4ncc(C(F)(F)F)cc4Cl)CC3)o2)cc1`, -2.5% (inactive); with `O=C(Nc1ccc(-c2nc3ccc(NC(=O)c4cccs4)cc3[nH]2)cc1)c1cccs1`, 16.4% (inactive).
Take `N#CC1=C(N)Oc2cc3ccccc3cc2C1c1cccnc1` (stereo not given): the cytotoxicity was 47.6% (inactive).
Regarding `OCCc1ccc(-c2ccc(Cl)cc2)o1`, the cytotoxicity is 0.4% (inactive).
In the case of `COc1ccc2c(c1)Sc1ccccc1N2CCN(C)C`, the cytotoxicity is 58.8% (active).
`Cc1c(C(=O)OCC(C)C)[nH]c2c1C(=O)CC(c1cccs1)C2` (stereo not given): the cytotoxicity was 66% (active).
Turning to `COc1ccc(N2CCCCn3c2nc2c3c(=O)[nH]c(=O)n2C)cc1`, the cytotoxicity is 3.8% (inactive).
As for `CCOC(=O)c1ccccc1Nc1cn(C(C)=O)c2ccccc12`, the cytotoxicity was 53.7% (active).
With `Cc1c(C(=O)OC2CCCC2)[nH]c2c1C(=O)CC(c1ccco1)C2` (stereo not given), the cytotoxicity is 64.9% (active).
`Nc1cccc(-c2nc3ccccc3[nH]2)c1`: the cytotoxicity is -3.9% (inactive).
With `Nc1nc(SCc2ccc(Cl)cc2)ns1` the figure was -0.5% (inactive).
`O=C(Nc1ccc(N2CCOCC2)c(Cl)c1)c1ccc(Br)o1`: the cytotoxicity is 51.4% (active).
As for `COc1cccc(C(=O)Nc2ccc(F)cc2F)c1`, the figure is -7.7% (inactive); as for `CCOc1cc(C(c2c(C)[nH][nH]c2=O)c2c(C)[nH][nH]c2=O)ccc1OS(=O)(=O)c1ccc(C)cc1`, -4.6% (inactive).
As for `CCc1cc(C)c(O)c(CC)n1`, the figure is -4.2% (inactive); as for `Cc1c(C(=O)NC2CCCCC2)oc2c1C(=O)CC(C)(C)C2`, -3.7% (inactive); as for `CCOC(=O)Cn1c(=O)oc2cc(S(=O)(=O)N3CCN(c4ccccn4)CC3)ccc21`, -4.7% (inactive).
For the molecule `COC(=O)c1ccc(OC(=O)c2ccc(OC)c(OC)c2)c(OC)c1`, the cytotoxicity is -8% (inactive).
Consider `O=S(=O)(c1cccc(-c2nc3ccccc3s2)c1)N1CCOCC1`, for which the cytotoxicity was -1% (inactive).
`COc1ccc(NS(=O)(=O)c2cc(C)ccc2C)cc1`: the cytotoxicity is 2.8% (inactive).
With `CCN1CCN(c2ncc3c(n2)CC(c2ccc(OC)c(OC)c2)CC3=O)CC1` (stereo not given) the figure was -13% (inactive); with `CCOC(=O)Cn1nc(-c2ccc(Cl)cc2)ccc1=O`, -5% (inactive).
With `Cn1cc(/C=N/n2cnc3scc(-c4ccccc4)c3c2=O)c2ccccc21` the figure was 52.6% (active).
As for `CSc1cc(-c2ccc(Cl)cc2)n(Cc2ccccc2)c(=O)c1C#N`, the figure is -8.7% (inactive); as for `CCn1ncc(Br)c1C(=O)Nc1ccc(F)cc1F`, 2.8% (inactive); as for `O=C(C1CC1)N1CCCN(C(=O)C2CC2)CC1`, 1.3% (inactive).
In the case of `CCOC(=O)N1CCN(C(=O)c2cnsn2)CC1`, the cytotoxicity was -5.1% (inactive).
As to `O=c1[nH]c2ccccc2nc1N1CCOCC1`, the cytotoxicity is -5% (inactive).
As to `CCn1c(-c2ccco2)nc2ccccc21`, the cytotoxicity was 6.1% (inactive).
For `Cc1c(C(=O)OCc2ccccc2)[nH]c2c1C(=O)CC(c1ccco1)C2` (stereo not given), the cytotoxicity was 67.8% (active).
With `COC(=O)Cn1nc(-c2ccccc2)c2ccccc2c1=O`, the cytotoxicity is 5.9% (inactive).
Turning to `CCN(CC)c1ccc(-c2nn3c(-c4cccnc4)nnc3s2)cc1`, the cytotoxicity is 2.9% (inactive).
As for `O=C(Nc1ccc(N2CCN(Cc3ccccc3)CC2)cc1)c1ncn[nH]1`, the figure is -2.9% (inactive).
In the case of `Cc1c(C(=O)Nc2ccc(-n3cnnn3)cc2)oc2ccccc12`, the cytotoxicity is 26.2% (inactive).
In the case of `CCn1c(SCC(=O)Nc2ccccc2)nc2c1c(=O)n(C)c(=O)n2C`, the cytotoxicity is -1.6% (inactive).
Consider `Nc1c(C(=O)NCc2ccc(F)cc2)c2nc3ccccc3nc2n1CCCN1CCOCC1`, for which the cytotoxicity was 0.2% (inactive).
In the case of `O=C(C1c2ccccc2Oc2ccccc21)N1CCN(c2ccc(Cl)cc2)CC1`, the cytotoxicity was -1.1% (inactive).
Consider `CCC1Oc2ccccc2N(CC(=O)NCCCN2CCOCC2)C1=O` (stereo not given), for which the cytotoxicity is -2.1% (inactive).
On to `CCOC(=O)c1ccccc1NC(=O)Cn1c(-c2nonc2N)nc2ccccc21`, for which the cytotoxicity was 60.4% (active).
Take `CCOc1ccc(C2=Nn3c(nnc3-c3ccc(OC)cc3)SC2)cc1`: the cytotoxicity is 38% (inactive).
Take `CC12CCC(C(=O)N3CCN(Cc4ccccc4)CC3)(OC1=O)C2(C)C` (stereo not given): the cytotoxicity was 0.4% (inactive).
For `Cc1cccc(NC(=O)c2ccc(S(=O)(=O)N(C)C)cc2)n1`, the cytotoxicity is 36.5% (inactive).
Regarding `Cc1cc(C(=O)NCCCN2CCN(C3CCCCC3)CC2)n(-c2ccccc2)n1`, the cytotoxicity was 13.2% (inactive).
Regarding `O=C(Nc1cccc(-c2nc3ccccc3o2)c1)c1ccc(N2C(=O)C3C4C=CC(C4)C3C2=O)cc1` (stereo not given), the cytotoxicity is 21.5% (inactive).
As for `O=c1[nH]c(=O)n([C@H]2C[C@H](O)[C@@H](CO)O2)cc1C(F)(F)F`, the figure is 4.2% (inactive); as for `Cc1csc(NC(=O)c2cc3c(s2)CCCCC3)n1`, -7.3% (inactive); as for `COc1ccc(C(=O)N2CCN(C(=O)c3cc(OC)c(OC)c(OC)c3)CC2)cc1`, -0.7% (inactive).
Take `Cc1ccc(NC(=O)CN2CC(C)SC2=NC2CCCCC2)cc1` (stereo not given): the cytotoxicity was 87% (active).
With `O=C(COc1ncnc2ccccc12)NC1CCS(=O)(=O)C1` (stereo not given), the cytotoxicity is 0.3% (inactive).
As for `CN1CC2=Cc3ccccc3OC23Oc2ccccc2C=C3C1`, the figure is 51.7% (active).

Source of the values: PubChem BioAssay AID620 (Sanford-Burnham Center for Chemical Genomics, 2007).
